Source: PubChem BioAssay
Activity calls are given as the source filed them. The rule behind the calls is not given here.

Target: Pantothenate synthetase (Mycobacterium tuberculosis (strain ATCC 25618 / H37Rv)) (UniProt P9WIL5)
Assay: Recombinant Mtb pantothenate synthetase (PanC) inhibitors, coupled enzyme, confirmatory (AID 375);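 note: 0% = full reaction with vehicle and 100% = no enzyme background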
Settings: coupled enzyme assay; at 10 µM, hits give high values

Sequence of Pantothenate synthetase (Mycobacterium tuberculosis (strain ATCC 25618 / H37Rv)) (P9WIL5 whole entry, looked up): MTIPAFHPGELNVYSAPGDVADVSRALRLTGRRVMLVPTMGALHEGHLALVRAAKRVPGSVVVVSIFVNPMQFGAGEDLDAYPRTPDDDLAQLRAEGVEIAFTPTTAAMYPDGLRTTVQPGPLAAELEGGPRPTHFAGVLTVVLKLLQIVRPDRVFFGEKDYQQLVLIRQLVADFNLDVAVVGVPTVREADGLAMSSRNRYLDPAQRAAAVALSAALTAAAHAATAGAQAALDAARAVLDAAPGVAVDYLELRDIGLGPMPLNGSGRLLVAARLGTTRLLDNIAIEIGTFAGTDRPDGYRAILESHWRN

| Structure (SMILES) | inhibition |
| --- | --- |
| CN(C)CCCOC(=O)CCc1ccccc1 | 0% (inactive) |
| COc1ccccc1S(=O)(=O)Cc1ccc(C(=O)N2CCOCC2)o1 | 0% (inactive) |
| Cc1c(C(=O)O)oc2ccc(S(=O)(=O)NCCC3=CCCCC3)cc12 | 2% (inactive) |
| Cc1nc(N)[nH]c(=O)c1CCC(=O)OCC(C)C | 0% (inactive) |
| CCCc1nnc2n1N=C(c1ccc(OC)c(OC)c1)CS2 | 0% (inactive) |
| Cc1ccc2[nH]c(=O)c(C(c3nnnn3CCc3ccccc3)N3CCOCC3)cc2c1 (configuration not stated) | 6% (inactive) |
| O=C1C(Cl)=C(NCC2CCCO2)C(=O)N1CCc1ccccc1 (configuration not stated) | 0% (inactive) |
| O=C(Nc1ccc2oc(Cc3ccc(Cl)cc3)nc2c1)c1cccnc1 | 0% (inactive) |
| CC(=O)N1CCc2cc(S(=O)(=O)CCC(=O)N3CCN(c4ccccn4)CC3)ccc21 | 11% (inactive) |
| O=C(CN1CCC(n2nnc3ccccc32)CC1)Nc1ccc2c(c1)CCC2 | 0% (inactive) |
| CC(C)OCCCNC(=O)c1cc2c(s1)CS(=O)(=O)C2 | 0% (inactive) |
| COc1cc(C(=O)Nc2ccc3c(c2)C(=O)N(CCC(=O)O)C3=O)cc(OC)c1OC | 0% (inactive) |
| COc1ccc(Cl)cc1Nc1nc(C)cc(=O)[nH]1 | 3% (inactive) |
| COc1cccc(-c2nnn(CC(=O)O)n2)c1 | 0% (inactive) |
| CC(=O)NC(CCS(C)(=O)=O)C(=O)Nc1cccc(C)c1 (configuration not stated) | 3% (inactive) |
| Cc1cc(NC(=O)CSc2nnc(COc3cccc(C)c3C)n2Cc2ccco2)no1 | 0% (inactive) |
| CCn1c(=O)cc(OCC(=O)NC2CCCCC2)c2ccccc21 | 0% (inactive) |
